# Reference: the supplement of paper PMC7366291
# Structures can show the parent of a compound that is named as a salt. ± gives the standard deviation of the averaged measurements.
# Tested on: Danio rerio Tg(wt1b:EGFP) embryo, pronephros
# Assay: glomerular width (mean of left and right), fold change vs DMSO control; higher = wider glomerulus
# Settings: 25 µM; exposure: 24-48 hpf
# How it was run: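 Each feature value is a fold change relative to the mean of same-day DMSO-treated embryos. Embryos of the Tg(wt1b:EGFP) zebrafish line, dechorionated, received 25 μM compound in 0.5% DMSO from 24 to 48 hpf at 28.5°C, in HEPES-buffered E3 with 0.003% PTU. Distances and angles were computed by a Fiji macro from 16 manually set reference points on maximum projections of dorsal pronephros images, and values beyond 2 SD of the feature mean were removed.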
row,SMILES,glomerular width
1,CC1(C)S[C@@H]2[C@H](NC(=O)[C@H](C(=O)O)c3ccsc3)C(=O)N2[C@H]1C(=O)O [Ticarcillin sodium],1.01 ± 0.048
2,COc1nc(C)nc(Cl)c1NC1=NCCN1 [Moxonidine],1.01 ± 0.011
3,Cc1nccn1CC1CCc2c(c3ccccc3n2C)C1=O (stereo not given) [Ondansetron Hydrochloride],1.011 ± 0.01
4,C[C@]12CC[C@@H]3c4ccc(O)cc4CC[C@H]3[C@@H]1CCC2=O [Estrone],0.983 ± 0.0046
5,N=C(N)c1ccc(OCCCCCOc2ccc(C(=N)N)cc2)cc1 [Pentamidine isethionate],0.99 ± 0.024
6,Cc1cccc(C)c1NC(=O)C1CCCCN1C (stereo not given) [Mepivacaine hydrochloride],1.06 ± 0.058
7,CN1CCCN(C(c2ccccc2)c2ccc(Cl)cc2)CC1 (stereo not given) [Homochlorcyclizine dihydrochloride],0.975 ± 0.015
8,CO/N=C(\C(=O)N[C@@H]1C(=O)N2C(C(=O)OC(C)OC(C)=O)=C(COC(N)=O)CS[C@H]12)c1ccco1 (stereo not given in full) [Cefuroxime axetil],1.02 ± 0.023
9,Cn1cnc([N+](=O)[O-])c1Sc1ncnc2[nH]cnc12 [Azathioprine],1.02 ± 0.042
10,COC(=O)[C@H](c1ccccc1Cl)N1CCc2sccc2C1 [Clopidogrel],0.893 ± 0.055
11,O=C(c1ccc(F)cc1)C1CCN(CCn2c(=O)[nH]c3ccccc3c2=O)CC1 [Ketanserin tartrate hydrate],0.939 ± 0.021
12,CCN(CC)CCNC(=O)c1cc(Cl)c(N)cc1OC [Metoclopramide monohydrochloride],0.962 ± 0.015
13,C=CCOC(Cn1ccnc1)c1ccc(Cl)cc1Cl (stereo not given) [Enilconazole],1.12 ± 0.024
14,Cc1ncc([N+](=O)[O-])n1CCO [Metronidazole],0.928 ± 0.084
15,CC(C)NCC(O)COc1ccc(COCCOC(C)C)cc1 (stereo not given) [Bisoprolol fumarate],1.07 ± 0.03
16,NC(CO)C(=O)NNCc1ccc(O)c(O)c1O (stereo not given) [Benserazide hydrochloride],1.01 ± 0.071
17,CCN1CCC[C@H]1CNC(=O)c1c(OC)ccc(Br)c1OC [Remoxipride Hydrochloride],1.02 ± 0.08
18,COc1ccccc1Oc1c(NS(=O)(=O)c2ccc(C(C)(C)C)cc2)nc(-c2ncccn2)nc1OCCO [Bosentan],1.02 ± 0.034
19,CCCCC(CC)CN1CN(CC(CC)CCCC)CC(C)(N)C1 (stereo not given) [Hexetidine],0.9542 ± 0.0081
20,C#C[C@]1(O)CC[C@H]2[C@@H]3[C@H](C)CC4=C(CCC(=O)C4)[C@H]3CC[C@@]21C [Tibolone],0.908 ± 0.019

row,SMILES,glomerular width
1,CC(=O)[C@@]1(O)CC[C@H]2[C@@H]3C[C@H](C)C4=CC(=O)C=C[C@]4(C)[C@@]3(F)[C@@H](O)C[C@@]21C [Fluorometholone],1.174 ± 0.0086
2,O=C(O)COCCN1CCN(C(c2ccccc2)c2ccc(Cl)cc2)CC1 (stereo not given) [Cetirizine dihydrochloride],1.09 ± 0.012
3,CN(C)c1ccc(O)c2c1C[C@H]1C[C@H]3[C@H](N(C)C)C(O)=C(C(N)=O)C(=O)[C@@]3(O)C(O)=C1C2=O [Minocycline hydrochloride],1.02 ± 0.024
4,CC(=O)OC(C)C[N+](C)(C)C (stereo not given) [Methacholine chloride],1.08 ± 0.0033
5,CNCCC=C1c2ccccc2CCc2ccccc21 [Nortriptyline hydrochloride],0.9614 ± 0.0024
6,Cc1ccc2c(c1)c1c3n2CCNC3CCC1 (stereo not given) [Pirlindole mesylate],1.07 ± 0.036
7,CC(C)CC(=O)N[C@H](C(=O)N[C@H](C(=O)N[C@@H](CC(C)C)[C@@H](O)CC(=O)N[C@@H](C)C(=O)N[C@@H](CC(C)C)[C@@H](O)CC(=O)O)C(C)C)C(C)C [Pepstatin A],1.03 ± 0.012
8,CC(C)(C)C(=O)OCOC(=O)[C@@H]1N2C(=O)[C@@H](NC(=O)[C@H](N)c3ccccc3)[C@H]2SC1(C)C [Pivampicillin],1 ± 0.011
9,CCc1ccc(CCOc2ccc(CC3SC(=O)NC3=O)cc2)nc1 (stereo not given) [Pioglitazone],1.03 ± 0.0063
10,CN(Cc1ccc(C(C)(C)C)cc1)Cc1cccc2ccccc12 [Butenafine Hydrochloride],0.9818 ± 0.007
11,CC(C(=O)O)c1ccc(N2Cc3ccccc3C2=O)cc1 (stereo not given) [Indoprofen],0.658 ± 0.069
12,CN1CCC(=C2c3ccccc3CCc3cccnc32)CC1 [Azatadine maleate],0.9513 ± 0.00027
13,C=C1c2cccc(O)c2C(=O)C2=C(O)[C@]3(O)C(=O)C(C(N)=O)=C(O)[C@@H](N(C)C)[C@@H]3[C@@H](O)[C@H]12 [Methacycline hydrochloride],1.11 ± 0.0095
14,COC(=O)C1=C(C)NC(C)=C(C(=O)OC(C)C)C1c1cccc2nonc12 (stereo not given) [Isradipine],0.666 ± 0.037
15,CNCCCC12CCC(c3ccccc31)c1ccccc12 [Maprotiline hydrochloride],0.992 ± 0.049
16,CC1(C)S[C@@H]2[C@H](NC(=O)[C@H](NC(=O)N3CCNC3=O)c3ccccc3)C(=O)N2[C@H]1C(=O)O [Azlocillin sodium salt],1.01 ± 0.023
17,NC(=O)NC1NC(=O)NC1=O (stereo not given) [Allantoin],0.9104 ± 0.001
18,Cc1[nH]cnc1CN1CCc2c(c3ccccc3n2C)C1=O [Alosetron hydrochloride],1.027 ± 0.0085
19,CN[C@@H]1[C@@H](O[C@H]2O[C@H](CO)[C@@H](N)[C@H](O)[C@H]2O)OC2C[C@@H](N)[C@@H](O[C@H]3[C@H](O)[C@@H](O)[C@H](N)C[C@@H]3N)OC2[C@@H]1O (stereo not given in full) [Apramycin],0.977 ± 0.021
20,CN1CCc2cccc3c2[C@H]1Cc1ccc(O)c(O)c1-3 [R(-) Apomorphine hydrochloride hemihydrate],0.954 ± 0.018
